The record followed here is PubChem BioAssay.

In assay [1] the test system is Wnt5a (protein binding on small-molecule microarray). The assay can be described thus: small molecules binding Wnt5a protein – biophysical, small-molecule microarray, 635/667 nm fluorescence, primary screen (AID 1142).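 Further: fluorescence read at 667 nm with signal to noise per printed feature.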 The settings on record: 635 nm fluorescence, higher = more signal.
Assay [2] can be described thus: ATP-based viability of Huh7 replicon cells – cell-based, CellTiter-Glo luminescence, basal, 48 h, cytotoxicity control for HCV replication inhibitor project, primary screen (AID 1143).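 Further: Huh7 hepatoma cells carrying a hepatitis C replication reporter with no stimulus; test concentration not given here.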 The settings on record: higher = more signal, called active from +8 up or from −8 down. (Replicon systems follow genome replication, usually without infectious particles.)
Assay [3] can be described thus: Pseudomonas biofilm growth suppression – PAO1 strain, BacTiter-Glo luminescence, LB-PBS, primary screen (AID 1144). The settings on record: P. aeruginosa PAO1 biofilm, 12 h, higher = more signal.
A short description of assay [4]: basal CRE-LacZ reporter activity in PC12 – cell-based, unstimulated, primary screen (AID 1145). Conditions: no forskolin, luminescence, 4.5 h, higher = more signal, called active from +8 up or from −8 down.
The nature of assay [5]: forskolin-driven CRE-LacZ activity in PC12 – cell-based, CRE-LacZ reporter, forskolin-stimulated, primary screen (AID 1146).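 Further: PC12 cells with 6xCRE LacZ reporter stimulated by forskolin 10 µM; beta-galactosidase reporter signal reflecting CREB driven transcription.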 The settings on record: luminescence, 4.5 h, higher = more signal, called active from +8 up or from −8 down.
The target of assay [6] is Streptavidin (Streptomyces avidinii) (UniProt P22629). Briefly: compounds binding control protein streptavidin – biophysical, small-molecule microarray, 635/667 nm fluorescence, artefact control for SMM compound annotation, primary screen (AID 1147).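 Further: signal reflects streptavidin binding to arrayed compounds as a control protein.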 Conditions: higher = more signal.
Assay [7] can be described thus: probe aInhba binding on compound microarray – biochemical, small-molecule microarray, 635/667 nm fluorescence, primary screen (AID 1148).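 Further: score merges 667nm spot fluorescence with signal-to-noise for antibody binding to printed compounds.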 The settings on record: higher = more signal.
The target in assay [8] is Torsin-1A (Homo sapiens) (UniProt O14656). Briefly: TOR1A wild-type binding on microarray – cell lysate, small-molecule microarray, lysate, 635/667 nm, primary screen (AID 1149). Conditions: COS7 hTOR1A-WT lysate, 635 nm fluorescence, higher = more signal.
Assay [9] shares this target. Briefly: torsin A mutant lysate binding on microarrays – cell lysate, small-molecule microarray, COS7 lysate, 635/667 nm fluorescence, primary screen (AID 1150).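 Further: score pools 667 nm emission and signal to noise measuring lysate protein binding.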 Conditions: COS7 hTOR1A mutant lysate, 635 nm fluorescence, higher = more signal.
The subject of assay [10] is Sonic hedgehog protein (Shh). The assay can be described thus: Sonic hedgehog microarray binding compounds – biochemical, small-molecule microarray, 635/667 nm fluorescence, primary screen (AID 1151).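 Further: Shh protein binding to compounds spotted on small-molecule microarray slides; score combines spot fluorescence intensity with signal-to-noise across triplicate slides.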 The settings on record: 635 nm fluorescence, higher = more signal.

Structures are written as SMILES. Calls of active or inactive are those of the source. Unless noted, how the calls were made is not given here.

Streptavidin (Streptomyces avidinii), sequence (P22629 whole entry, looked up): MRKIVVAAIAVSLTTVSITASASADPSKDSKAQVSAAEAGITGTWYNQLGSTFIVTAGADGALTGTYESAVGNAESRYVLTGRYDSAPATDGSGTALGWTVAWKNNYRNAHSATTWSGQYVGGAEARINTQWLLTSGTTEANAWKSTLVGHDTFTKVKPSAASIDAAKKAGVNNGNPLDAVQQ
Torsin-1A (Homo sapiens), sequence (O14656 whole entry, looked up): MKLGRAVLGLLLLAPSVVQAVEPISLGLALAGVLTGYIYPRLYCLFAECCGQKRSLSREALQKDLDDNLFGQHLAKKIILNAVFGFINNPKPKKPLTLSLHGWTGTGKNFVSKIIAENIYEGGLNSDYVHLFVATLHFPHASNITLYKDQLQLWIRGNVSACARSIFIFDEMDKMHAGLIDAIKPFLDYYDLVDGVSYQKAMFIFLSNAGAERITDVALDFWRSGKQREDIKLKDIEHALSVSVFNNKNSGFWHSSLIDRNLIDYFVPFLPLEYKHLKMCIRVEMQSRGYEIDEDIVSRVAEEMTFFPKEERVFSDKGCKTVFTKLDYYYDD

Turning to `CC(C)N1C(=O)c2ccccc2[C@](C)(C(=O)NCc2ccccc2)[C@@H]1c1ccc(CO)cc1`, the composite z-score in [1] is -0.111; in assay [6], -0.558; in [7], -0.154; in the assay with Torsin-1A (Homo sapiens) [8], 1.3; in the assay with Torsin-1A (Homo sapiens) [9], -0.119; in assay [10] it was -0.0391. For the same molecule, the z-score in [2] was -0.139 (inactive); in [3] it was 0.261 (inactive); in assay [4], 0.558 (inactive); in [5] it was -0.074 (inactive).

Take `COc1ccc(C(=O)Nc2ccc(CN3C(=O)[C@@]4(O[C@@H](CCO)[C@H]([Si](C)(C)c5ccc(OC)cc5)[C@H]4C)c4ccccc43)cc2)cc1`: the composite z-score is 0.146 in [1]; 0.225 in assay [6]; -0.201 in assay [7]; 1.05 with Torsin-1A (Homo sapiens) [8]; 0.471 in the assay with Torsin-1A (Homo sapiens) [9]; 1.96 in [10]. Moreover, the z-score in [2] was -8.02 (active); in [3], 0.422 (inactive); in assay [4] it was 3.11 (inactive); in assay [5], -1.27 (inactive).

Take `[N-]=[N+]=NCc1ccccc1[C@@H]1OC(c2ccc(OCCCO)cc2)=N[C@]1(CCS(=O)(=O)c1ccccc1)C(=O)NCCN1CCOCC1`: the composite z-score in [1] is 0.808; in [6] it was 0.81; in assay [7], 0.285; with Torsin-1A (Homo sapiens) [8], 2.1; with Torsin-1A (Homo sapiens) [9], 1.9; in assay [10], 0.615. Also, the z-score in assay [2] is -0.31 (inactive); in assay [3], -0.174 (inactive); in assay [4] it was 1.24 (inactive); in assay [5] it was -1.16 (inactive).

`C#CCN(CC=C(C)C)[C@H](CO)c1ccccc1`: the composite z-score was -0.0366 in assay [1]; 0.0089 in assay [6]; -0.0719 in assay [7]; 0.247 with Torsin-1A (Homo sapiens) [8]; 1.08 in the assay with Torsin-1A (Homo sapiens) [9]; 0.0568 in [10]. The z-score in [2] is -4.16 (inactive); in [3], -0.215 (inactive); in assay [4], -0.153 (inactive); in assay [5], 0.979 (inactive).

Turning to `CCc1oc(CC[C@@H](CO)NC(=O)NCCn2cc(C3(O)CCCCC3)nn2)c(C(=O)OC)c1C(=O)OC`, the composite z-score is 0.209 in [1]; -0.0709 in assay [6]; 0.174 in assay [7]; 1.31 with Torsin-1A (Homo sapiens) [8]; 1.11 with Torsin-1A (Homo sapiens) [9]; 2.09 in assay [10]. Further, the z-score in assay [2] was -0.186 (inactive); in assay [3], 0.73 (inactive); in assay [4], 1.01 (inactive); in assay [5], 1.01 (inactive).

Regarding `CCOC(=O)C[C@H]1[C@H](OC(=O)Cc2ccc3c(c2)OCO3)[C@@H](NC(=O)c2ccc3ccccc3c2)c2cc(OCCCO)ccc2N1C(=O)c1ccccc1`, the composite z-score in assay [1] stood at 0.0819; in assay [6], 0.397; in assay [7] it was 0.0184; with Torsin-1A (Homo sapiens) [8], 0.0289; with Torsin-1A (Homo sapiens) [9], 0.458; in assay [10], 0.601. For the same molecule, the z-score was -0.23 (inactive) in assay [2], -0.784 (inactive) in [3], 4.07 (inactive) in assay [4] and 0.005 (inactive) in assay [5].

Consider `CN(C)CCCC[C@@H]1NC(=O)[C@H]2C[C@@H](C(=O)NCCCCCNC(=O)CS)[C@@H](c3cccc(OCCO)c3)N2C1=O`, for which the composite z-score in assay [1] was 0.12; in assay [6], 0.182; in assay [7], -0.128; with Torsin-1A (Homo sapiens) [8], 0.537; with Torsin-1A (Homo sapiens) [9], 0.749; in [10], 1.72. The z-score in [2] is 0.358 (inactive); in assay [3], -0.358 (inactive); in assay [4], -0.114 (inactive); in assay [5], 0.547 (inactive).

Take `COc1cc2c(cc1O)C=[N+](Cc1cccc(OC(F)(F)F)c1)CC2`: the composite z-score was -0.141 in [1]; -0.535 in assay [6]; -0.127 in assay [7]; 0.955 in the assay with Torsin-1A (Homo sapiens) [8]; 0.284 in the assay with Torsin-1A (Homo sapiens) [9]; -0.0245 in [10]. The z-score in assay [2] was -2.11 (inactive); in assay [3], -0.28 (inactive); in assay [4], -0.401 (inactive); in assay [5], -0.583 (inactive).

As for `[N-]=[N+]=Nc1ccccc1C[C@]1(C(N)=O)N=C(c2ccc(OCCCO)cc2)O[C@H]1c1ccccc1`, the composite z-score in [1] is 0.498; in assay [6], 0.665; in assay [7], 0.0516; in the assay with Torsin-1A (Homo sapiens) [8], 0.644; with Torsin-1A (Homo sapiens) [9], -0.0736; in assay [10], -1.98. Besides, the z-score in assay [2] is -2.27 (inactive); in assay [3], -0.726 (inactive); in assay [4] it was 1.31 (inactive); in assay [5] it was -0.723 (inactive).

With `C=CCOC(=O)[C@H]1[C@@H]2C(=O)O[C@@H](c3ccccc3)[C@@H](c3ccccc3)N2[C@@H](c2ccc(OCCOC(=O)[C@@H]3C[C@@H]4C(=O)N[C@@H](CCCC[N+](C)(C)C)C(=O)N4[C@@H]3c3ccc(O)cc3)cc2)[C@]12C(=O)Nc1ccccc12`, the composite z-score in assay [1] is 0.444; in assay [6], -0.0862; in assay [7], -0.0494; with Torsin-1A (Homo sapiens) [8], 1.67; in the assay with Torsin-1A (Homo sapiens) [9] it was 1.23; in assay [10], 2.06. Moreover, the z-score is -2.47 (inactive) in [2], -1.19 (inactive) in [3], -1.07 (inactive) in [4] and -1.48 (inactive) in assay [5].

With `CCN(CC)c1ccc(N2CC=CC34O[C@@H]5/C=C\CCCOC(=O)C5[C@H]3C(=O)N(CCO)[C@@H]4C2=O)cc1` (stereo not given in full), the composite z-score in assay [1] was -0.6; in assay [6], -0.79; in [7], -0.219; in the assay with Torsin-1A (Homo sapiens) [8], -1.53; in the assay with Torsin-1A (Homo sapiens) [9], -0.705; in [10], 0.0512. Moreover, the z-score in [2] is -0.117 (inactive); in [3] it was 0.0243 (inactive); in [4] it was 0.601 (inactive); in assay [5] it was -0.462 (inactive).

Consider `COCC(=C=CC[C@@H](O)c1ccccc1OCCO)C[C@@H](O)c1cc(Cl)cc(Cl)c1O`, for which the composite z-score is 0.539 in assay [1]; 0.394 in [6]; -0.0112 in [7]; 1.66 with Torsin-1A (Homo sapiens) [8]; 1.04 with Torsin-1A (Homo sapiens) [9]; 2.07 in [10]. For the same molecule, the z-score in assay [2] was -1.54 (inactive); in assay [3], 0.112 (inactive); in assay [4], 15.6 (active); in assay [5], 0.789 (inactive).

As for `CC(C)C[C@H]1NC(=O)[C@@]23C(=O)N[C@@H](Cc4ccccc4)C2[C@H](C)[C@@]2(C)O[C@H]2C3/C=C/C/C=C\CNC(=O)[C@H](Cc2ccccc2)NC1=O` (stereo not given in full), the composite z-score in assay [1] is 0.234; in assay [6], -0.279; in [7] it was -0.0189; in the assay with Torsin-1A (Homo sapiens) [8] it was 0.839; in the assay with Torsin-1A (Homo sapiens) [9] it was 0.716; in [10] it was 2.06. Further, the z-score in assay [2] was -0.73 (inactive); in assay [3], -0.137 (inactive); in [4], -0.416 (inactive); in assay [5] it was -0.862 (inactive).

As to `COCCOC(=O)N1C(=O)[C@@]2(c3cc(C#CC4=CCCCC4)ccc31)[C@H](C(N)=O)[C@H]1C(=O)O[C@H](c3ccccc3)[C@H](c3ccccc3)N1[C@@H]2c1ccc(OCCO)cc1`, the composite z-score was 0.14 in assay [1]; -0.602 in [6]; -0.406 in [7]; 0.394 with Torsin-1A (Homo sapiens) [8]; 0.644 with Torsin-1A (Homo sapiens) [9]; 1.02 in assay [10]. For the same molecule, the z-score is -4.37 (inactive) in assay [2], -1.72 (inactive) in assay [3], -0.195 (inactive) in [4] and -0.327 (inactive) in assay [5].
